In the library only some 12% were active in any assay of this set; here they are far more common.
PLK1 PBD inh: qHTS for Inhibitors of PLK1-PDB (polo-like kinase 1 - polo-box domain): Primary Screen; Plk1 PBD binding of FITC phosphopeptide, fluorescence polarization; Serine/threonine-protein kinase PLK1 (Homo sapiens), P53350; 2.8% of 360,000 active; Potency, µM, most hits filed as inhibitors; AID 720504, 2013; also: series mostly up to about 57 µM; nearly all actives have a fitted effect of over 65% in size
VP16 counter: VP16 counterscreen qHTS for inhibitors of ROR gamma transcriptional activity | Potency, µM (top dose mostly 53.6 µM), usual class: inhibitors | Drosophila S2 Gal4-VP16 UAS-luciferase, luminescence, 20 h | 3.5% of 310,000 active;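 also: Gal4-VP16 expression switched on by copper sulfate through the metallothionein promoter; nearly all actives have a fitted effect of over 50% in size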
RORg inh: qHTS for inhibitors of ROR gamma transcriptional activity; AID 2551, 2010; Nuclear receptor ROR-gamma (Mus musculus), P51450; 5.4% of 310,000 active; Potency, µM (doses to about 53.6 µM), actives largely listed as inhibitors; Drosophila S2 Gal4-RORgamma UAS-luciferase reporter, 20 h; also: nearly all actives have a fitted effect of over 60% in size
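Using a luciferase readout, inhibitors were identified by reduced reporter activity in Drosophila cells coexpressing a copper-inducible Gal4–ROR gamma fusion and UAS-driven Photinus luciferase, incubated 20 hr after 700 uM copper sulfate.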
ALDH1A1 block: qHTS Assay for Inhibitors of Aldehyde Dehydrogenase 1 (ALDH1A1) | 7.3% of 220,000 active | Purified ALDH1A1, NADH fluorescence, propionaldehyde substrate | Potency, µM (titrated, usually from 75.3 µM), most hits filed as inhibitors | AID 1030, 2008; active = well fitted inhibition curve with a large enough effect, not every such curve was filed as active; inconclusive = small, poorly fitted or top-dose-only effect, or another doubt; inactive = no such curve, though single readings can be large or run the other way
Target sequence (P00352 whole entry, looked up): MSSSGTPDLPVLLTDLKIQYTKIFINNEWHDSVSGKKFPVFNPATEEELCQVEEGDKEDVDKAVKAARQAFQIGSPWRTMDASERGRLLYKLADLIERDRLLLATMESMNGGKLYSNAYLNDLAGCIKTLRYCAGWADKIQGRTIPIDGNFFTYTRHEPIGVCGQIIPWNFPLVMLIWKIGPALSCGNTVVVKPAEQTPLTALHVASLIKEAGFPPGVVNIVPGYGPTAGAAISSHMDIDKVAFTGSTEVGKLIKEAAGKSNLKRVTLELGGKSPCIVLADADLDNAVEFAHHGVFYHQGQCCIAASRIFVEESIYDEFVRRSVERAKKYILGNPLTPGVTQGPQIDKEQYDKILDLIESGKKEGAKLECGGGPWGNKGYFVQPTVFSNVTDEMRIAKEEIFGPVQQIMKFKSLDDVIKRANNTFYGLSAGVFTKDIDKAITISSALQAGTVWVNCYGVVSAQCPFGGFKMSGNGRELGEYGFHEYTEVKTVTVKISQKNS
Sfp PPTase inh: qHTS Assay for Inhibitors of Bacillus subtilis Sfp phosphopantetheinyl transferase (PPTase) | 4'-phosphopantetheinyl transferase ffp (Bacillus subtilis), Q9F4F7 | Biochemical Sfp PPTase activity, qHTS | Potency, µM, hits mostly inhibitors | 3.5% of 310,000 active;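 also: the enzyme is Sfp with the accession as filed and its product quenches rhodamine fluorescence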
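Compounds were incubated with enzyme (final 15 nM) for 15 min at room temperature before substrate addition started the reaction. Fluorescence at 525 nm excitation, 598 nm emission was recorded immediately and after 30 minutes.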
A number is an active result; n = inactive; u = inconclusive; x = not tested or not shown; [ ] = dose if it differs, or a comment. Unless noted, calls follow the shape of the dose curve; as a rule, active = well fitted curve in the direction sought with a large enough effect; inconclusive = small, poorly fitted or top-dose-only effect, or another doubt; inactive = no such curve, though single readings can be large; an effect the other way counts as inactive or inconclusive.

SMILES	PLK1 PBD inh	VP16 counter	RORg inh	ALDH1A1 block	Sfp PPTase inh
O=C(CSc1nc2ccc(NC(=O)CSc3nnnn3-c3ccccc3)cc2s1)Nc1ccccc1	n	u	n	u	n
Cc1cc(Cl)c(OCCCn2ccnc2)c(Br)c1	n	u	18µM	n	n
Cc1cccc(NC(=O)c2nc[nH]c2C(=O)N[C@@H](Cc2ccccc2)C(=O)OC(C)(C)C)c1	n	7.1µM	3.2µM	x	n
Cc1ccc(-c2nc(CS(=O)CC(=O)NCc3ccc(F)cc3)c(C)o2)cc1 (centres undefined)	n	n	11µM	x	n
Cc1ccc(C(=O)Nc2nnc(-c3ccco3)o2)cc1C	n	0.89µM	0.63µM	n	n
CC(C)(C)OC(=O)NCCc1nnc(SCc2ccccc2Cl)o1	n	n	n	n	n
CC(=O)N1CCOCCOCCN(C(C)=O)CCOCC1	n	n	n	n	n
O=C(OCC(=O)N1CCN(C(=O)c2ccco2)CC1)c1cc(S(=O)(=O)Nc2ccc(Cl)cc2)ccc1O	n	u	n	14µM	n
COc1ccc(N2C(=O)c3ccccc3NC(=O)C2C(=O)Nc2ccc3c(c2)OCCO3)cc1 (centres undefined)	n	x	x	x	x
O=C(NCC1CC1)[C@H]1C[C@@H]1[C@H](NP(=O)(c1ccccc1)c1ccccc1)c1ccccc1	x	n	n	n	n
COc1ccc(C=C2C(=O)c3ccccc3C2=O)cc1O	19µM	u	u	0.89µM	n
O=C(NCCc1ccc(Cl)cc1)C1CCCN1C(=O)Nc1ccc(F)cc1 (centres undefined)	n	n	n	x	n
CCN(C(=O)c1ccc(S(=O)(=O)N2CCCCC2)cc1)C1CCS(=O)(=O)C1 (centres undefined)	n	x	x	x	x
CCOC(=O)c1cc(-c2ccccc2)sc1NC(=S)Nc1cc(C)ccn1	n	2.2µM	1µM	n	n
COCc1cc(C)nc(Nc2ccc(C)c(C)c2)c1C#N	n	n	n	28µM	n
COc1cccc(/C=N/NC(=O)c2cccc(N3CCCC3=O)c2)c1	n	n	n	x	n
CCCCNc1nc(C)nc2c1nc(-c1ccccc1)n2CCN1CCCC1	x	n	n	u	n
COc1ccc(OC)c(/C=N/N=C2\SCC(=O)N2Cc2ccco2)c1	n	u	n	5µM	56µM
Cc1ccc(C2=NCCn3c2c2ccc(C(F)(F)F)cc2[n+]3[O-])cc1	n	x	x	x	x
Cc1nc(N)sc1-c1csc(Nc2ccccc2)n1	27µM	u	n	18µM	n
C=C(C)Cn1c(SCC(=O)N/N=C/c2c(O)ccc3ccccc23)nc2ccccc2c1=O	n	2.5µM	0.63µM	n	n
C/C=C/C=C\C(=O)Nc1cccc(C2=NOC3(C2)C[C@@H](C(N)=O)N(C(=O)c2cc([N+](=O)[O-])cc([N+](=O)[O-])c2)C3)c1 (some centres undefined)	n	n	n	x	50µM
CN(C)S(=O)(=O)c1cccc(COc2cccnc2[N+](=O)[O-])c1	29.9µM	n	n	x	n
Cn1c(=N)n(CC(=O)C(C)(C)C)c2ccccc21	n	u	11.2µM	n	n
CCC[C@H](Sc1nc(N)nc2nc[nH]c12)C(=O)O	x	x	x	n[13.5 µM]	x
SMILES	PLK1 PBD inh	VP16 counter	RORg inh	ALDH1A1 block	Sfp PPTase inh
CCCc1cc(-c2n[nH]c(=S)n2CC(C)C)cs1	n	11µM	3.5µM	11µM	n
CCCNC(=O)C1(C)CCCN(Cc2ccc(C(=O)OCC)o2)C1 (centres undefined)	n	x	x	x	x
Cc1ccc(C(=O)N/N=C\c2ccc(-c3ccc([N+](=O)[O-])cc3)o2)cn1	n	n	u	n	n
Cc1nc2c(O)cccc2c(=O)[nH]1	x	n	n	n	56µM
O=C(NCc1cccc(Cl)c1)c1ccc(-n2cncn2)c2ccoc12	n	x	x	x	x
Cc1cc2ncn(CC(=O)O)c2cc1C	x	x	x	n[13.5 µM]	x
C[C@H](NCCC(c1ccccc1)c1ccccc1)c1ccccc1	x	n	n	n	n
O=C(Nc1cc(S(=O)(=O)N2CCOCC2)ccc1N1CCCC1)c1ccccc1C(F)(F)F	n	x	x	x	x
